# Results taken from the supplement of paper PMC6555819.
# Key:
# Test in all cases: PBM binding z-score (relative to random genomic background probes); higher = stronger binding; sequences stand for … in GC…GCGATTGACAGCGTAGAATGAAGG
# [1] = system: PPARg:RXRa DBDmut IVT, anti-RXR (DBD mutation: RXRa K156A/R161A, NR concentration 270 nM, RXRa partner concentration 90 nM)
# Method in brief: (§1)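 Binding buffer was PBS pH 7.4 with 2% milk, 0.02% Triton X-100, 1 mM DTT, 0.2 mg/mL BSA and 0.4 mg/ml salmon testes DNA. In it, ligand-free nuclear receptor dimers were incubated 1 h on custom Agilent 4×180K protein-binding microarrays carrying double-stranded probes. Antibodies against each partner (one per run) detected binding, and z-scores were calculated against random background probes after regression normalization of scanned fluorescence.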
# [2] = system: PPARg:RXRa IVT, anti-PPARg (NR concentration 270 nM, RXRa partner concentration 90 nM)
# Method in brief: as §1
# [3] = system: PPARg DBDmut:RXRa IVT, anti-PPARg (DBD mutation: PPARg1 K132A/R137A, NR concentration 270 nM, RXRa partner concentration 90 nM)
# Method in brief: as §1
# [4] = system: PPARg DBDmut IVT, anti-PPARg (DBD mutation: PPARg1 K132A/R137A, NR concentration 270 nM)
# Method in brief: as §1
# [5] = system: PPARg homodimer (NR concentration 180 nM)
# Method in brief: as §1
# [6] = system: PXR:RXRa (NR concentration 270 nM, RXRa partner concentration 90 nM)
# Method in brief: as §1
# [7] = system: PXR homodimer (NR concentration 270 nM)
# Method in brief: as §1
# [8] = system: RARa:RXR (NR concentration 270 nM, RXRa partner concentration 90 nM)
# Method in brief: as §1
# [9] = system: RARa homodimer (NR concentration 270 nM)
# Method in brief: as §1
# [10] = system: RARb:RXRa (NR concentration 270 nM, RXRa partner concentration 90 nM)
# Method in brief: as §1
# [11] = system: RARb homodimer (NR concentration 270 nM)
# Method in brief: as §1
# [12] = system: RARg:RXRa (NR concentration 270 nM, RXRa partner concentration 90 nM)
# Method in brief: as §1
# [13] = system: RARg homodimer (NR concentration 270 nM)
# Method in brief: as §1
# [14] = system: RXRa DBDmut IVT, anti-RXR (DBD mutation: RXRa K156A/R161A, NR concentration 90 nM)
# Method in brief: as §1
# [15] = system: THRa:RXRa (NR concentration 90 nM, RXRa partner concentration 90 nM)
# Method in brief: as §1
# [16] = system: THRa homodimer (NR concentration 90 nM)
# Method in brief: as §1
# [17] = system: VDR homodimer (NR concentration 270 nM)
# Method in brief: as §1
# [18] = system: RXRa homodimer (NR concentration 180 nM)
# Method in brief: as §1
# [19] = system: VDR:RXRa (NR concentration 270 nM, RXRa partner concentration 90 nM)
# Method in brief: as §1
Sequence,PBM binding z-score [1],PBM binding z-score [2],PBM binding z-score [3],PBM binding z-score [4],PBM binding z-score [5],PBM binding z-score [6],PBM binding z-score [7],PBM binding z-score [8],PBM binding z-score [9],PBM binding z-score [10],PBM binding z-score [11],PBM binding z-score [12],PBM binding z-score [13],PBM binding z-score [14],PBM binding z-score [15],PBM binding z-score [16],PBM binding z-score [17],PBM binding z-score [18],PBM binding z-score [19]
CGTCCAAGGTCATAGGAGGTCATTGAAGACAGAT,3.6,4.68,0.258,0.325,4.58,7.17,10,6.52,2.32,5.47,5.6,7.14,7.75,4.08,5.39,3.7,6.14,–,–
ATCGAATGGTCGAGGTGAGTATAGAGAAAGGGAA,-0.483,0.658,1.03,0.73,0.372,-0.283,0.0857,0.0342,0.112,0.541,0.319,–,0.76,-0.577,0.936,0.55,-0.57,0.118,-0.226
ACTAGCAGGCCAAGGGTGACTCAAGATTAGTCCG,0.931,1.84,-0.0543,-0.633,-0.412,-0.0749,-0.354,0.264,-0.894,0.8,0.337,0.341,0.646,-0.454,0.239,-0.521,-0.791,–,–
TAGCCTAGGTCATTTGGCCAGTATAGTACGCATC,1.38,2.47,0.221,0.0367,0.566,1.61,-0.0591,2.08,-0.227,3.67,2.59,–,4.08,1.99,2.65,0.679,1.27,2.73,2.52
CCTACTGGGCCAAGGTCATTGAGCAGTCAAAGCA,3.78,4.64,0.0966,0.249,1.29,3.5,1.2,3.64,-0.199,3.21,3.03,–,3.23,1.23,3.23,2.18,2.65,3.66,–
CCTTACGGGTCAGGGTTATAGCACGGGTGGTACG,0.748,2.22,-0.0775,-0.847,1.81,2.25,-0.00485,3.06,0.308,3.41,2.89,–,3.8,-0.999,2.29,0.154,0.894,3.87,–
TCTGCTTGGTCAACGATGGTCAGCTAATCTGCTA,0.689,0.425,0.225,-0.53,-0.633,-0.0602,-0.841,0.401,-1.62,1.17,0.448,–,0.624,-0.0435,0.139,-1.13,-1.09,0.237,–
TTACCGAGGTGAAAGGTCGTTGATGCACGCCTTG,3.24,5.19,0.609,0.681,2.03,4.58,0.0493,6.71,-0.0852,3.11,2.67,–,1.87,0.775,3.7,0.983,1.47,6.76,–
ATCGAAAGGTCGAAGGAGAGTATACCCACCCGAA,-0.0352,1.35,0.946,0.145,1.41,2.39,0.0516,3.11,0.728,3.62,1.98,–,3.81,0.774,1.76,-0.242,0.458,3.75,–
AATACAGGGTCCTCGTAGGCCAGAGTACGCACAG,-0.234,0.716,-0.242,0.0325,-0.0615,-0.282,-0.0675,-0.118,-0.348,0.268,0.334,–,0.183,-0.129,1.16,0.203,0.487,0.449,-0.154
TCTGCTAGGTCAGGTGGTCAGCTAACGAGCTGCC,2.43,2.96,-0.185,-0.486,-0.444,0.451,-0.687,1.18,-1.1,3.38,2.83,–,3.58,0.176,1.77,0.331,-0.539,1.66,–
CAAACTAGGTCAAGAGGTCAAACTCCGCTTCCCG,8.21,8.74,4.72,2.13,6.57,6.37,4.12,8.15,2.88,5.41,5.81,–,7.93,3.21,4.49,2.71,5.63,8.2,–
GCTGCTAGGTCAACTGAGGGTCAGCTAAAGCTCG,4.93,4.17,-0.389,-0.635,4.56,4.5,-0.492,5.93,0.262,4.83,5.18,–,6.85,1.67,4.16,1.47,1.36,4.59,–
